Not all results are given here.
aSyn 5UTR act: Activators working through SNCA 5'UTR binding (MLPCN) | AID 1814 | alpha-synuclein 5'UTR reporter, activators screen | activity score, % (tested at 7.5 µM), hits read low | 300,000 compounds, 7.1% hits; in the data active = activity score below about -60%
Numbers without * were called inactive; + = active, no number.

SMILES	aSyn 5UTR act
COc1ccc2nc(/C=N/NC(=O)CCCCCNC(=O)OC(C)(C)C)ccc2c1	-69.7*
Cc1ccc2[nH]c(=O)c(-c3nc4cc(C)ccn4c3NCc3ccco3)cc2c1	-77.7*
C(=N\Nc1ccc2ccccc2n1)/c1ccc2c(c1)OCCO2	108.4
O=[N+]([O-])c1ccccc1S(=O)(=O)Oc1ccc(C(=S)N2CCOCC2)cc1	-62.3*
O=C(Oc1ccccc1/C=C\C(=O)c1cc2ccccc2o1)c1cccc(F)c1	-233.9*
O=C(Nc1ccc(NC(=O)c2ccccc2)nc1)c1ccncc1	-81.2*
O=C(c1ccccc1)c1cccc(NC(=O)c2ccc(Br)o2)c1	-90.0*
CC(=O)N(c1nnc(-c2ccc(C)cc2)s1)C1CCCC1	-83.1*
Cc1cccc(N=Nc2ccc(O)c3ncccc23)c1	73.0
CCOC(=O)c1sc(NC(=O)c2ccc3ncsc3c2)nc1C	-89.1*
Cc1nc2ccc(NC(=O)NCCO)cc2s1	-63.9*
COCCNc1nnc(SC(C)C(=O)Nc2ccc(-c3nc4ccc(C)cc4s3)cc2)s1 (stereo not drawn)	-78.9*
Cc1cc(NC(=O)c2ccccc2)sc1C	-142.2*
O=Cc1c(N2CCN(c3ccccc3)CC2)nc2ccccn2c1=O	-86.3*
CCOc1ccc(-c2nnc(SCC(=O)Nc3ccc4c(c3)c3ccccc3n4CC)n2N)cc1	84.2
CCS(=O)(=O)c1ccc2oc(Nc3cccc(OC)c3)nc2c1	-144.9*
COC(=O)CSc1nc2cc(OC)ccc2cc1C#N	-133.1*
Cc1ccc(C)c(OCc2cc(C(=O)N3CCN(C(=O)c4ccco4)CC3)no2)c1	-113.1*
[O-][n+]1onc2c1CCc1nnccc1-2	-85.5*
CCOc1ccccc1NC(=O)/C=C/c1ccccc1[N+](=O)[O-]	-87.6*
COC(=O)c1ccc(N2CCN(c3ccccc3)CC2)nc1	-230.5*
O=C(CSc1ccc(-c2cccs2)nn1)N1CCCCCC1	-71.5*
CC1CCN(C(=O)Cn2nnc(-c3cccs3)n2)CC1	-131.4*
O=C(C#Cc1ccccc1)Nc1cccc(F)c1	-383.2*
Cc1cccc(NC(=O)Nc2ccc(C)cc2Br)c1	-78.9*
SMILES	aSyn 5UTR act
O=C(OC(c1ccccc1)c1nccc2ccccc12)c1cccc([N+](=O)[O-])c1 (stereo not drawn)	-78.7*
Cn1ccnc1SCC(=O)Nc1ccc2nc(SCC(=O)NC3CC3)sc2c1	-152.3*
Cn1cccc1/C=N/NC(=O)c1sc2ccccc2c1Cl	-79.9*
CNC(=O)c1cc(C(=O)c2ccc(Cl)cc2)c[nH]1	-63.9*
O=C(OCCN1C(=O)c2cccc3c(N4CCOCC4)ccc(c23)C1=O)c1ccc(Cl)cc1Cl	99.1
COc1ccc(OCc2cc(C(=O)N3CCCCCC3)no2)c(Cl)c1	-90.1*
COc1ccc(OC)c(C(=O)/C=C/c2ccccc2C(F)(F)F)c1	-197.9*
CCOC(=O)C1(Cc2cccc(OC)c2)CCCN(C(=O)CCN2CCCO2)C1 (stereo not drawn)	-111.9*
CCc1nc2oc3ccccc3c(=O)c2c(=O)n1-c1ccc(C)cc1	-138.5*
CCOc1ccccc1C1N=C(c2ccc(OC)cc2)CC(c2ccccc2O)N1 (stereo not drawn)	-233.8*
Cn1cccc1C(=O)C(=O)Nc1cc(Cl)cc(Cl)c1	-155.4*
COc1ccc(C(=O)Nc2cccc3ccccc23)cc1	-137.7*
O=C(Nc1nncs1)c1ccc2c(c1)OCO2	-83.2*
O=C(Nc1ccc2ccccc2n1)C1CCCCC1	-144.5*
Cc1cccc(-n2nc3c(c2NC(=O)C2CC2)CS(=O)(=O)C3)c1C	-85.1*
Cc1[nH]n(-c2ccccc2)c(=O)c1N=Nc1ccccc1	-182.3*
Cc1nc(Nc2ccccc2)sc1C(=O)c1ccccc1	-67.8*
CN=C1S/C(=C\c2ccc(N3CCOCC3)c(F)c2)C(=O)N1C	-75.7*
Cc1ccc(NC(=O)Nc2cccc(C)n2)c(C)c1	-103.8*
O=C(NNC(=S)Nc1cccc(Cl)c1)c1ccccc1OC(F)F	-82.9*
O=c1c2c3c(sc2nc(NCCO)n1Cc1ccco1)CCCCC3	-118.0*
Cc1c(Cl)ccc2c(C(=O)NC(C)c3ccncc3)cc(-c3ccncc3)nc12 (stereo not drawn)	-67.3*
COc1cc2c(cc1NC(=O)c1cccnc1)oc1ccccc12	-154.8*
COc1ccc(C(=O)Nc2cnc3ccccn3c2=O)cc1	-169.2*
S=C(Nc1ccc2c(c1)OCO2)Nc1ccccc1Cl	-84.9*
SMILES	aSyn 5UTR act
CC(C)Cn1c(=O)c(C(=O)Nc2ccncc2)c(O)c2ccccc21	65.8
O=c1c2ccccc2nc(/C=C/c2c[nH]c3ccccc23)n1CCO	-160.0*
Cc1cc2nc(-c3ccc(SCc4ccccc4C#N)nc3)[nH]c2cc1C	-78.0*
Nc1ccc(-n2cc(-c3ccccc3)[nH]c2=S)cc1	-85.6*
CC(C)(C)C(=O)Nc1nc2ccc(S(C)(=O)=O)cc2s1	-112.1*
O=C(/C=C/c1ccco1)Nc1ccc2c(c1)OCO2	-187.7*
CSc1ccccc1OCc1cc(C(=O)N(C)Cc2ccncn2)no1	-81.4*
Cc1cc(C)cc(NC(=S)N=Nc2c(O)n(C)c3ccc(S(=O)(=O)N4CCOCC4)cc23)c1	63.4
O=C(COC(=O)c1ccc(O)cc1O)c1ccc(Cl)cc1	-95.9*
CCCCc1ccc(-c2nc(N)n[nH]2)cc1	-99.7*
CNC(=S)N/N=C/c1ccc2c(c1)OCCO2	-72.6*
Cc1ccc2cc(/C=C/C(=O)c3ccco3)c(Cl)nc2c1	-120.8*
CCc1ccc(-c2ccc(SCc3ccccn3)nn2)cc1	-143.0*
Cc1ccc2nc(NC(=O)CSCC(=O)OCC(=O)c3ccccc3)sc2c1	61.7
CN(CCc1ccccn1)C(=O)CCc1nnc(CCCc2ccccc2)o1	-91.3*
N/C(=N\OC(=O)CCC1CCCC1)c1ccccn1	-132.9*
O=C(Nc1cc(Cl)cc(Cl)c1)c1cnn2cccnc12	-96.7*
O=C(NNc1ncnc2ccccc12)c1cccc(Cl)c1	-84.0*
CCOC(=O)/C(=C/c1ccccc1)NC(=O)c1ccco1	-64.8*
O=C(NC(=S)Nc1ccccc1)C1CCCCC1	-62.5*
Cc1ccc(N=Nc2c(C)[nH]n(-c3ccccc3)c2=O)c(C)c1	-78.2*
COc1ccc(NC(=O)c2cc3c(-c4ccc(OC)c(OC)c4)nn(C)c3s2)cc1OC	-69.6*
O=C1NC(=Nc2ccccc2)S/C1=C\c1cccn1-c1ccccc1	-388.2*
c1ccc2c(c1)CCN(c1ncnc3c1[nH]c1ccccc13)C2	-102.0*
Cc1ccc(Nc2nc3ccccc3c(=O)[nH]2)cc1C	-194.9*
SMILES	aSyn 5UTR act
CCc1cc2c(=O)n(-c3ccc(C)cc3)cnc2s1	-148.5*
CCC(C)Nc1nc(-c2ccccn2)nc2ccccc12 (stereo not drawn)	68.6
CC(CNC(=O)c1ccc(OC2CCN(Cc3ccccn3)CC2)cc1)c1ccccc1 (stereo not drawn)	-97.0*
O=C(Nc1ccc2c(c1)OCO2)c1ccc(COc2ccc3c(c2)CCC3)o1	-76.1*
COc1ccc(C2=NNC(c3cc(Cl)cc4c3OCOC4)C2)c(O)c1 (stereo not drawn)	-73.2*
O=C1/C(=C/c2cccnc2)Oc2cc(OS(=O)(=O)c3ccccc3)ccc21	-82.2*
COc1ccc(-n2ncc3c(NCCN4CCOCC4)ncnc32)cc1	-69.0*
CN(C)c1ccc(NC(=O)c2ccc(N3CCOCC3)nc2)cc1	-62.3*
COc1ccc(C(=O)/C=C/Nc2ccc(C)cn2)cc1OC	-139.9*
COc1ccc(Cc2nc3ccc(C(=O)NCCSC)cc3o2)cc1	-97.5*
COc1ccc(-c2nc3n(c2C)Cc2ccccc2-3)cc1	-129.5*
COc1cccc(/C=N/Nc2ccc(Cl)nn2)c1OC	-155.4*
Cn1nc(OC(=O)Nc2ccccc2)cc1C(F)(F)F	-122.5*
Cc1ccc(NC(=S)N2CCCC(O)C2)cc1 (stereo not drawn)	-62.6*

Source: PubChem
